# Assay outcomes: PubChem BioAssay, The Scripps Research Institute Molecular Screening Center
# Most compounds without a hit are left out; they make up all but 2.8% or so of the library.
# PAFAH2 FP inh: inhibitors of human PAFAH2; inhibition, % at 3.39 µM; AID 492956; recombinant PAFAH2, FP-rhodamine activity probe, fluorescence polarization; 340,000 compounds, 0.99% hits; Q99487;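 active = inhibition above the mean over all tested compounds plus 3 SD, cut at about 30% in these data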;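 note: inhibitors block probe labeling of enzyme so polarization drops; 0% = enzyme with DMSO and 100% = wells lacking PAFAH2 protein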
# PAFAH1B2 inh: blocks human PAF acetylhydrolase 1b catalytic subunit 2; P68402; inhibition, % at 3.39 µM; recombinant PAFAH1B2, FP-rhodamine activity probe, fluorescence polarization; 340,000 compounds, 1.2% hits;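 active = inhibition above the mean of all tested compounds plus 3 SD, cut at about 24% in these data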;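 note: 0% = enzyme with DMSO and 100% = wells lacking PAFAH1B2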
# pPAFAH inh: inhibitors of human plasma PAF acetylhydrolase (pPAFAH). recombinant pPAFAH, FP-rhodamine probe fluorescence polarization. inhibition, % at 3.39 µM. 330,000 compounds, 1.5% hits;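 active = inhibition above the mean inhibition across the screen plus 3 SD, cut at about 25% in these data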;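 note: inhibitors block binding of the rhodamine activity-based probe so polarization drops; 0% = enzyme with DMSO and 100% = wells lacking pPAFAH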
# Target sequence (Q13093 whole entry, looked up): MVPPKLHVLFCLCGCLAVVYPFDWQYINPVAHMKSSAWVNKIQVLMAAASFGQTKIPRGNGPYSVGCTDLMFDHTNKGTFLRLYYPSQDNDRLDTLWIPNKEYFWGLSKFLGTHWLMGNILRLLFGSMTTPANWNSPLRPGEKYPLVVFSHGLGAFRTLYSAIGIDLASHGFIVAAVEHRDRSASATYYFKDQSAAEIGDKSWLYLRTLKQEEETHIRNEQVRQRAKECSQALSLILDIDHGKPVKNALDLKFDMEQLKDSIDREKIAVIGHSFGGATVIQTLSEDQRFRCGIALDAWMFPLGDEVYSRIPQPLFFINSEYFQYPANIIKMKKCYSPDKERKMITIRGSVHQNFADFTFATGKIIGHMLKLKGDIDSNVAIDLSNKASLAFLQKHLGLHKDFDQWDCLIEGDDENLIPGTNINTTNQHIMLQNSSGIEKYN
# PAFAH1B3 inh: inhibitors of human PAFAH1B3; recombinant PAFAH1B3, FP-rhodamine probe, fluorescence polarization; Q15102; inhibition, % at 3.39 µM; 340,000 compounds, 0.28% hits;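 active = inhibition above the screen-wide average of all tested compounds plus 3 SD, cut at about 25% in these data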;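 note: 0% = enzyme with DMSO only and 100% = wells lacking PAFAH1B3 protein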
# Fam108B inh: counter-screen for RBBP9 inhibitors: inhibitors of mouse Fam108B. recombinant Fam108B, FP-Rh probe fluorescence polarization. 300,000 compounds, 0.33% hits. inhibition, % at 9.51 µM;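 active = inhibition above the screen mean inhibition plus 3 SD, computed separately per campaign, cut at about 18% in these data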;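 note: inhibitors lower polarization as less probe binds the enzyme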
# PME-1 inh: blocks human protein phosphatase methylesterase 1; Q9Y570; recombinant PME-1, FP-Rh probe fluorescence polarization; inhibition, % at 5.9 µM; 320,000 compounds, 0.53% hits; AID 2130;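 active = inhibition above the campaign mean of all compounds plus 3 SD, cut at about 26% in these data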;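 note: competitive labeling of PME-1 active site by serine hydrolase directed probe; 0% = PME-1 with DMSO and 100% = wells lacking PME-1 enzyme; inhibitors block probe labeling so polarization falls and inhibition rises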
# Numbers without * were called inactive; nt = no result shown.
SMILES,PAFAH2 FP inh,PAFAH1B2 inh,pPAFAH inh,PAFAH1B3 inh,Fam108B inh,PME-1 inh
CCC1=NNc2cccc3c(OC)ccc1c23,nt,nt,48.4*,nt,14.1,22.6
c1ccc(-c2nc3ccccc3c3nncn23)cc1,-1.6,4.7,4.7,7.9,-4.2,3.0
O=C(O)c1ccc(NCc2ccc3c(c2)OCO3)cc1,1.7,24.8*,-4.3,-2.1,4.8,2.6
CC(Sc1nc(N)cc(=O)[nH]1)C(=O)Nc1nc2c(s1)CCCC2 (stereo not drawn),4.2,2.3,-0.1,7.2,0.1,-1.4
COc1ccc(CNC(=O)CSc2nc3ccc(C)cc3[nH]2)cc1,-8.2,29.2*,9.6,-2.7,-0.7,1.5
O=C1c2ccccc2-c2n[nH]c(=O)c3ccc(N4CCCCC4)c1c23,12.9,8.2,32.6*,9.8,2.9,7.6
O=C1C(=O)c2ccccc2C([O-])=C1[n+]1ccccc1,3.3,0.9,7.1,7.4,-1.0,1.4
CC(=O)c1ccc(NC(=O)CSc2nnc(NC(=O)c3ccco3)s2)cc1,4.7,2.9,2.1,10.6,-0.2,4.6
Cc1ccc(N=C(NO)c2nonc2N)c(C)c1,-4.3,-3.9,-0.5,1.3,1.6,-2.4
Cc1ccc(N2CC(C(=O)Nc3cccc(C(=O)NC4CC4)c3)CC2=O)cc1 (stereo not drawn),-0.5,2.6,0.5,-4.8,nt,-1.3
CCCc1ccc(OCc2ccc(C(=O)N3CCSCC3)o2)cc1,-3.6,0.8,24.6*,8.6,-2.2,-2.0
COc1ccc(Cl)cc1C(=O)O/N=C(\N)c1ccc(Cl)cc1,2.6,-1.0,-1.1,6.7,-5.0,-5.3
NC(=O)c1ccc(NC(=O)COC(=O)C2CC3C=CC2C3)cc1 (stereo not drawn),-6.8,4.0,0.9,0.5,nt,nt
CCCCn1c(O)c(/C=C/C=C/C=Nc2ccccc2)sc1=S,2.1,-9.1,29.7*,-10.9,-28.8,-18.5
O=c1c2ccccc2[nH]c(=S)n1CCCN1CCOCC1,6.4,3.9,7.4,0.4,3.6,-2.9
COc1ccc(NS(=O)(=O)c2cccc(C(=O)OCC(=O)N3CCN(c4ccc(OC)cc4)CC3)c2)cc1,0.2,8.5,27.7*,10.2,2.5,-2.0
COc1ccc(NC(=O)COC(=O)CC2CCCC2)cc1Cl,42.7*,-4.0,26.9*,9.0,-1.2,10.1
COc1ccc(CN2C(=O)[C@H]3Cc4c([nH]c5ccccc45)C(C)(C)N3C2=O)cc1,2.3,5.2,5.0,-3.4,2.2,5.2
O=C(CSc1n[nH]c(-c2ccc(S(=O)(=O)NC3CCCCC3)cc2)n1)N1CCCC1,2.7,12.7,27.9*,9.7,2.8,1.1
COc1cc(-c2ccc3oc(-c4cccc(C)c4)c(C#CC4(O)CCCCC4)c3c2)cc(OC)c1OC,-8.4,-2.8,27.1*,-6.6,nt,nt
Cn1c(=O)c2c(SCC(=O)N3CCOCC3)nc(-c3ccccc3F)nc2n(C)c1=O,0.0,1.6,-1.0,4.0,1.4,7.0
Cc1oc2c(c1C(=O)NCc1cccnc1)C(=O)c1ccccc1C2=O,nt,nt,1.0,nt,1.0,0.9
Cc1cc(Cl)ccc1OCCCC(=O)Nc1cc(S(=O)(=O)N2CCOCC2)ccc1N1CCOCC1,5.3,1.5,nt,3.6,nt,nt
CC(OC(=O)C1=COCCO1)C(=O)Nc1ncc(Cl)cc1Cl (stereo not drawn),1.1,46.7*,nt,-5.6,nt,nt
CN(CC(=O)Nc1ccc(C#N)cc1)Cc1ccc(Cl)cc1,7.6,31.3*,1.6,15.6,-0.1,6.3
SMILES,PAFAH2 FP inh,PAFAH1B2 inh,pPAFAH inh,PAFAH1B3 inh,Fam108B inh,PME-1 inh
N#Cc1c(Nc2cccc(F)c2)sc2c(O)cc(=O)[nH]c12,nt,nt,25.1*,nt,11.6,6.9
O=C(NCc1cccc(OC(F)(F)F)c1)c1ccc2c(c1)S(=O)(=O)c1cc(Cl)ccc1C2=O,7.0,3.8,3.5,1.0,nt,nt
COc1ccc(NC(=O)c2c3c(nc4ccccc24)CCC3)cc1S(=O)(=O)N1CCOCC1,-0.1,1.5,26.1*,5.8,-0.9,6.3
O=C(CCNC(=O)c1ccc(Br)cc1)NCCCSc1ccccc1,6.1,22.4,6.2,-4.7,-0.6,-0.9
Cc1nc2ccc(NS(=O)(=O)c3ccc(C)c(C)c3)cc2s1,-3.9,1.9,5.0,0.4,-0.9,-4.8
CC1(C)C=Cc2c(c3c(c4c(=O)c(-c5ccc(O)cc5)coc24)OC(C)(C)CC3)O1,8.0,0.4,26.2*,10.9,-0.2,-3.8
Cc1ccnc(Nc2nc(-c3ccc(O)cc3)cs2)c1,3.8,6.3,9.2,2.1,2.8,6.8
